For 16 compounds, activity increase over 3SD of controls and activation over 3SD threshold results are on record in PubChem BioAssay.

The list shows a part of the results. Values without a mark were called inactive. Calls of active or inactive are those of the source.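 Rule for the calls, unless noted: active = fluorescence ratio rise of at least 3 SD of vehicle wells above their mean, in both replicate wells; inactive = the rest.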

Potassium voltage-gated channel subfamily KQT member 1 (Homo sapiens), sequence (P51787 whole entry, looked up): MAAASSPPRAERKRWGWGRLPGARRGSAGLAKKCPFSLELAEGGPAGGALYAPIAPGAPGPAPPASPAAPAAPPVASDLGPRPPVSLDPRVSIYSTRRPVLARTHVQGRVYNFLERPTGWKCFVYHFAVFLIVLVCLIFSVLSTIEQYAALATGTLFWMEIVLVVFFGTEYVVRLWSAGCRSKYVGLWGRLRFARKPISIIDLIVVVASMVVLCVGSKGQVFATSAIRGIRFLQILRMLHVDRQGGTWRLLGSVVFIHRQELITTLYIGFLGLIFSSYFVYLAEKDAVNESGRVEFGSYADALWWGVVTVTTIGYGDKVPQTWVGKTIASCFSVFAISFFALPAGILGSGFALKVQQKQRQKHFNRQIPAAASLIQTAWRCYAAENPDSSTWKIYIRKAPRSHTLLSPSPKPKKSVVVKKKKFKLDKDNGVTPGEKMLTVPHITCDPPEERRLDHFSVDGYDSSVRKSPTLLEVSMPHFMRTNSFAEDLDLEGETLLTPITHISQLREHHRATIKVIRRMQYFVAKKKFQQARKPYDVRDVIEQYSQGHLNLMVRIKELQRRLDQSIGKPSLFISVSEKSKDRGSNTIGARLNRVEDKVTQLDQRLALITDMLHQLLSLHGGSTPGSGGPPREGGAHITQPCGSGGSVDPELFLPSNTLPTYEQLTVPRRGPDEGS

Test system in the first assay: not listed separately
Put plainly: parental CHO-K1 cell activation, no KCNQ2 – FluxOR thallium flux, duplicate, counter-screen for KCNQ2 potentiator project, confirmation (AID 2282;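 active = signal rise of at least 3 SD above the untreated control mean, in both duplicate wells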;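 note: counter screen of KCNQ2 potentiator hits so any rise reflects channel-independent effects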). As to conditions: parental CHO-K1 cells, FluxOR thallium flux fluorescence; at 10 µM; stronger effect = higher value; zero = vehicle mean+3SD, 100% = vehicle-minus-blank window. (In general: The purpose of a counterscreen is to sort out artefacts and off-target activity.)
Turning to `CN(c1ccccc1)S(=O)(=O)c1ccc(Cl)c(C(=O)OCC(=O)NCc2ccco2)c1`, the activity increase over 3SD of controls was -5.5%.

`Cc1cccc(NC(=O)c2nc(S(=O)(=O)Cc3ccccc3)ncc2Cl)c1`: the activity increase over 3SD of controls was -15.5%.

`O=C(/C=C/Sc1ncn[nH]1)c1ccc(Cl)cc1`: the activity increase over 3SD of controls is -4%.

For the compound `CC1=NN(C(=O)c2ccc(Br)cc2)C(O)(c2ccccc2)C1` (configuration not stated), the activity increase over 3SD of controls was -19%.

As to `Cc1ccc(C(=O)Nc2nnc(C3=COCCO3)o2)cc1C`, the activity increase over 3SD of controls was 50.1% (active).

For the compound `COc1ccc(-c2n[nH]c(C)c2-c2ccccc2OC)c(O)c1`, the activity increase over 3SD of controls was 28.7% (active).

As for `CCCc1nc2sc3c(c2c(=O)n1NC(=O)CCCl)CCCC3`, the activity increase over 3SD of controls is -7%.

On to `CCOC(=O)NC(C(F)(F)F)(C(F)(F)F)P(=O)(c1ccccc1)c1ccccc1`, for which the activity increase over 3SD of controls was -3.2%.

Take `CCc1ccccc1NC(=O)[C@@H]1CCC(=O)N1C1OC(=O)c2c1ccc(OC)c2OC` (some centres not stated): the activity increase over 3SD of controls was 82.8% (active).

For `CC1(c2ccccc2Cl)NC(=O)N(CC(=O)NC(=O)NCc2ccco2)C1=O` (configuration not stated), the activity increase over 3SD of controls was 15.2% (active).

In the case of `COc1ccc(C(=O)Nc2ncc3c(n2)-c2ccccc2CC3)cc1`, the activity increase over 3SD of controls is -7.8%.

As for `CCCn1c(C2CCCN2c2nc(-c3ccc(C)cc3)cs2)nc2cc(Cl)c(N3CCCCC3)cc21` (configuration not stated), the activity increase over 3SD of controls is 12.5% (active).

`Cc1ccc(S(=O)(=O)N2CCN(C(=O)COC(=O)c3c(C)cc(C)cc3C)CC2)c(C)c1`: the activity increase over 3SD of controls is -0.8%.

As to `Cc1cc2cc3c(cc2nc1SCC(=O)Nc1c(C)cccc1C)CCC3`, the activity increase over 3SD of controls is 20.3% (active).

For `O=C(NCc1ccc2c(c1)OCO2)C12CC3CC(CC(C3)C1)C2`, the activity increase over 3SD of controls is -12%.

With `CC(C)Cc1nnc(NC(=O)CCc2ccccc2)s1`, the activity increase over 3SD of controls is 45% (active).

A further assay has as its target Potassium voltage-gated channel subfamily KQT member 1 (Homo sapiens) (UniProt P51787). Put plainly: KCNQ1 activation in stable CHO cells – cell-based, FluxOR thallium flux, selectivity assay for KCNQ2 potentiator project, confirmation (AID 2283).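 Note: 0% = vehicle mean plus 3 SD and 100% = vehicle minus unstimulated blank.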 As to conditions: FluxOR thallium flux fluorescence, at 10 µM, stronger effect = higher value, beyond 3SD, as % of vehicle-control signal.
`CN(c1ccccc1)S(=O)(=O)c1ccc(Cl)c(C(=O)OCC(=O)NCc2ccco2)c1`: the activation over 3SD threshold was -28.3%.

Take `Cc1cccc(NC(=O)c2nc(S(=O)(=O)Cc3ccccc3)ncc2Cl)c1`: the activation over 3SD threshold is -22.3%.

Consider `O=C(/C=C/Sc1ncn[nH]1)c1ccc(Cl)cc1`, for which the activation over 3SD threshold was 0.3% (active).

Consider `CC1=NN(C(=O)c2ccc(Br)cc2)C(O)(c2ccccc2)C1` (configuration not stated), for which the activation over 3SD threshold is -5.7%.

On to `Cc1ccc(C(=O)Nc2nnc(C3=COCCO3)o2)cc1C`, for which the activation over 3SD threshold is -7.9%.

`COc1ccc(-c2n[nH]c(C)c2-c2ccccc2OC)c(O)c1`: the activation over 3SD threshold is 56.3% (active).

`CCCc1nc2sc3c(c2c(=O)n1NC(=O)CCCl)CCCC3`: the activation over 3SD threshold was 28.9% (active).

In the case of `CCOC(=O)NC(C(F)(F)F)(C(F)(F)F)P(=O)(c1ccccc1)c1ccccc1`, the activation over 3SD threshold is -13.6%.

In the case of `CCc1ccccc1NC(=O)[C@@H]1CCC(=O)N1C1OC(=O)c2c1ccc(OC)c2OC` (some centres not stated), the activation over 3SD threshold was 55% (active).

With `CC1(c2ccccc2Cl)NC(=O)N(CC(=O)NC(=O)NCc2ccco2)C1=O` (configuration not stated), the activation over 3SD threshold was -28.7%.

As to `COc1ccc(C(=O)Nc2ncc3c(n2)-c2ccccc2CC3)cc1`, the activation over 3SD threshold is 8.3% (active).

`CCCn1c(C2CCCN2c2nc(-c3ccc(C)cc3)cs2)nc2cc(Cl)c(N3CCCCC3)cc21` (configuration not stated): the activation over 3SD threshold is -30.1%.

On to `Cc1ccc(S(=O)(=O)N2CCN(C(=O)COC(=O)c3c(C)cc(C)cc3C)CC2)c(C)c1`, for which the activation over 3SD threshold is -20.8%.

On to `Cc1cc2cc3c(cc2nc1SCC(=O)Nc1c(C)cccc1C)CCC3`, for which the activation over 3SD threshold is 6.2% (active).

As for `O=C(NCc1ccc2c(c1)OCO2)C12CC3CC(CC(C3)C1)C2`, the activation over 3SD threshold is -10.2%.

`CC(C)Cc1nnc(NC(=O)CCc2ccccc2)s1`: the activation over 3SD threshold is -19.5%.
